A selection: hits, their analogues and other compounds. The true share with any hit is near 12%.
HP1b binding inh – inhibitors of HP1-beta chromodomain binding to methylated histone tails. P83916. AlphaScreen HP1-beta / biotin-H3K9me3 peptide binding. Potency, µM (titrated, usually from 114 µM), hits mostly inhibitors. actives 0.56% (n = 390,000); also: nearly all actives have a fitted effect of over 70% in size
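HP1-beta protein (50 nM final) preincubated 30 min at room temperature with biotinylated H3(1-18)K9me3 peptide (50 nM) in PBS pH 7.4, 0.01% Tween-20, then compound added for 30 min. AlphaScreen streptavidin donor/nickel chelate acceptor beads (10 ug/mL final), 30 min dark, luminescence read.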
BAZ2B block – inhibitors of human BAZ2B bromodomain; Q9UIF8; AlphaScreen BAZ2B-H3K14Ac peptide displacement; Potency, µM (top dose mostly 114 µM), most hits filed as inhibitors; actives 4.4% (n = 360,000); AID 504333; also: nearly all actives have a fitted effect of over 60% in size
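Protein-peptide AlphaScreen: BAZ2B 50 nM, b-H3K14Ac 50 nM, 1x PBS pH 7.4 + 0.01% Tween-20. Preincubation 30 min RT; cpd 30 min RT (top 110 uM); beads 20 min RT, light-protected.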
JMJD2A Tudor – JMJD2A Tudor domain (human) inhibition | AlphaScreen JMJD2A-Tudor / H3K4me3 peptide binding | O75164 | actives 4.4% (n = 390,000) | Potency, µM (series often up to 114 µM), actives largely listed as inhibitors; also: nearly all actives have a fitted effect of over 50% in size
TDP1 block – inhibitors of human tyrosyl-DNA phosphodiesterase TDP1; Q9NUW8; recombinant TDP1, AlphaScreen DNA substrate cleavage; AID 485290; actives 0.28% (n = 350,000); Potency, µM (doses to about 130 µM), most hits filed as inhibitors; also: nearly all actives have a fitted effect of over 40% in size
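AlphaScreen read-out: signal falls as enzyme removes the 3' tyrosine-FITC from a 5'-biotinylated DNA oligo (15 nM, 5 min, RT). Enzyme was E. coli-made recombinant Tdp1 at 1 nM, exposed to compound for 15 min beforehand; beads 10 ug/ml, 10 min.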
Sfp inh – Sfp phosphopantetheinyl transferase inhibition; Q9F4F7; Biochemical Sfp PPTase activity, qHTS; AID 1490; actives 3.5% (n = 310,000); Potency, µM, hits mostly inhibitors;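 also: the enzyme is Sfp with the accession as filed and its product quenches rhodamine fluorescence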
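Step 1, compound plus 15 nM Sfp-PPTase, 15 min, room temperature. Step 2, add rhodamine-CoA (5 uM) and BHQ-2-YbbR (12.5 uM). Step 3, read 525/598 nm fluorescence at 0 and 30 min.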
G9a block – blocks human histone lysine methyltransferase G9a | Q96KQ7 | G9a H3K9 monomethylation, AlphaScreen, 2 h | Potency, µM (top dose mostly 102 µM), actives largely listed as inhibitors | actives 8.8% (n = 350,000) | AID 504332; also: nearly all actives have a fitted effect of over 75% in size
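Using a bead-based AlphaScreen, monomethylated H3K9 product from 2 h room-temperature reactions (G9a 20 nM, peptide 500 nM, SAM 20 uM) was detected with 0.5 ug/mL rabbit anti-H3K9me1 antibody.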
Each line names hits and unclear results; the compound was inactive in the other large screens; ! = not active in a repeat. Calls follow the shape of the dose curve; as a rule, active = well fitted curve in the direction sought with a large enough effect; inconclusive = small, poorly fitted or top-dose-only effect, or another doubt; inactive = no such curve, though single readings can be large; an effect the other way counts as inactive or inconclusive.

COc1ccc(CCNC(=O)CCCn2c(=O)c3ccccc3n(Cc3ccccc3C#N)c2=O)cc1OC	none (no result: Sfp inh)
CCN(CC)CCNC(=O)C1CCN(c2nn3cc(-c4ccc(F)cc4)nc3s2)CC1	G9a block inconclusive (no result: Sfp inh)
CCOc1cc(C2NC(=O)c3c(sc4c3CCN(C)C4)N2)ccc1OC(=O)c1ccc(F)cc1 (stereo unspecified)	none (no result: TDP1 block, Sfp inh)
CCOC(=O)c1sc(NC(=O)c2ccoc2C)c(C(N)=O)c1C	BAZ2B block inconclusive
COCc1ccc(C(=O)N2CCCC(Nc3ccc4c(c3)OCCO4)C2)o1 (stereo unspecified)	G9a block inconclusive
N#CCCCN1C(=O)C(O)(CC(=O)c2ccc3c(c2)OCCO3)c2ccccc21 (stereo unspecified)	G9a block 35µM
S=C(Nc1ccc2nsnc2c1)N1CCCC1	Sfp inh 14µM (no result: G9a block)
O=C(NCC(=O)N(c1ccccc1)C(C(=O)NC1CCCCC1)c1cccnc1)c1ccco1 (stereo unspecified)	none
CC1(OC(=O)C2CCCC2)C(=O)C=C2C=C(c3ccsc3)N(C(CO)CO)C=C2C1=O (stereo unspecified)	none
CN(C)c1ccc(CNc2ccccn2)cc1	BAZ2B block 50µM, JMJD2A Tudor 56µM, G9a block inconclusive (no result: TDP1 block)
Cc1c(CC(=O)N2CCCCC2)c(=O)oc2cc3occ(C(C)(C)C)c3cc12	none (no result: Sfp inh)
O=C(c1cccc(Cl)c1)N1CCN(CCc2ccccn2)CC1	none (no result: Sfp inh)
COc1ccc(S(=O)(=O)N(CC(=O)Nc2ccc3c(c2)OCO3)c2ccccc2OC)cc1	none
O=C(NNc1c2ccccc2nc2ccccc12)c1cccc(O)c1	HP1b binding inh inconclusive, BAZ2B block 35.5µM, JMJD2A Tudor 44.7µM, G9a block inconclusive
COc1ccc(NC(=O)CN(C)C(=O)Cc2ccc(-c3ccccc3)cc2)cc1	JMJD2A Tudor 100µM, G9a block inconclusive (no result: Sfp inh)
CCNc1ncc2nc(-c3ccc(OC)cc3)c(=O)n(CCC#N)c2n1	none (no result: HP1b binding inh, BAZ2B block, JMJD2A Tudor, TDP1 block)
CCc1nnc(NC(=O)CN2CCOCC2)s1	JMJD2A Tudor inconclusive, Sfp inh inconclusive
O=C(Nc1ccccc1)c1nc[nH]c1C(=O)NCc1ccccc1	none (no result: Sfp inh)
O=c1cc2oc3cc(O)c(O)cc3c(-c3ccccc3[N+](=O)[O-])c-2cc1O	HP1b binding inh 0.79µM, BAZ2B block 1.1µM, JMJD2A Tudor 0.71µM, Sfp inh 35µM, G9a block 1.4µM (no result: TDP1 block)
CC1CCN(CCOCCSc2ccc(Cl)cc2)CC1	HP1b binding inh inconclusive, BAZ2B block 50µM, JMJD2A Tudor 7.1µM (no result: G9a block)
COc1ccc(-c2csc(N(CCCN(C)C)C(=O)c3ccc(Br)cc3)n2)cc1	BAZ2B block 44.7µM, Sfp inh 35.5µM (no result: TDP1 block)
NC(N)=N/N=C(\N=Nc1ccccc1)c1cccc2cccnc12	JMJD2A Tudor inconclusive (no result: BAZ2B block, TDP1 block, Sfp inh, G9a block)
O=C(CCN1C(=O)[C@@H]2Cc3ccccc3CN2C1=O)N[C@H](C(=O)O)c1ccccc1	none
O=C(NCC1CCCO1)c1ccc(COc2ccccc2)cc1 (stereo unspecified)	none
O=C(CCSc1nc(-c2ccco2)cc(C(F)(F)F)n1)NCCc1ccccc1	none
CCc1nnc(NC(=O)CN2CCN(c3cccc(OC)c3)CC2)s1	G9a block 14.1µM
CCN1CCN(CC(O)COc2cccc(OC)c2)CC1 (stereo unspecified)	G9a block 56µM
CCCCNC(=O)CCCn1c(=O)c2ccccc2n(Cc2ccccc2C)c1=O	none (no result: Sfp inh)
O=C(O)c1nc(-c2ccccc2)n(-c2ccccc2)n1	G9a block inconclusive
CCOc1cc(-c2nnc(SCC(=O)NCc3ccccc3)nc2-c2ccc(OC)c(OCC)c2)ccc1OC	BAZ2B block 50µM, JMJD2A Tudor inconclusive, G9a block 7.9µM (no result: Sfp inh)
Cc1ncsc1CCC(=O)N1CCCC(Nc2ccc(C(C)C)cc2)C1 (stereo unspecified)	G9a block 50µM
O=C(CSc1nc(-c2ccc(F)cc2)[nH]c1-c1ccccc1)NCC1CCCO1 (stereo unspecified)	BAZ2B block inconclusive (no result: Sfp inh)
COC1=C(OC)C(=O)C(CCCCCCCCCCO)=C(C)C1=O	BAZ2B block 50µM, G9a block inconclusive (no result: HP1b binding inh, JMJD2A Tudor)
O=C(CCCN1C(=O)/C(=C\c2ccccc2)SC1=S)Nc1ccc(O)cc1C(=O)O	BAZ2B block 35µM (no result: G9a block)
Cc1ccc(C(=O)CC2(O)C(=O)N(Cc3ccccc3F)c3ccccc32)cc1 (stereo unspecified)	BAZ2B block inconclusive (no result: Sfp inh)
CC1COc2c(N3CCN(C)CC3)c(F)cc3c(=O)c(C(=O)O)cn1c23 (stereo unspecified)	none
CCOC(=O)c1[nH]cnc1C(=O)Nc1cccc(Cl)c1	BAZ2B block 89.1µM, G9a block inconclusive
CN1CCc2c(sc3c2C(=O)NC(c2ccc(OC(=O)c4ccccc4)cc2)N3)C1 (stereo unspecified)	G9a block 13µM (no result: TDP1 block, Sfp inh)
CCCCCCCCCCCCCCCC[N+](C)(C)Cc1ccccc1	Sfp inh 45µM (no result: HP1b binding inh, BAZ2B block, JMJD2A Tudor, TDP1 block)
CN(CC(=O)Nc1ccc(F)cc1)C(=O)CSc1nccn1C	G9a block 50.1µM (no result: Sfp inh)
c1ccc(-c2nnc3sc(-c4csc5c4CCCC5)nn23)cc1	HP1b binding inh inconclusive, JMJD2A Tudor inconclusive, Sfp inh 6.3µM, G9a block 5µM
CCCCC[C@H](O)/C=C/[C@H]1OC(O)C[C@H](O)[C@@H]1C/C=C\CC(=O)O (stereo partly specified)	none (no result: HP1b binding inh, BAZ2B block, JMJD2A Tudor, G9a block)
Cc1ccc(NC(=O)CN2C(=O)N/C(=C/c3ccc(C)o3)C2=O)cc1	Sfp inh 10µM, G9a block 35.5µM
CC(C)CC(=O)N1CCN(Cc2ccccc2Cl)CC1	HP1b binding inh inconclusive, BAZ2B block 50µM (no result: TDP1 block)
O=C(O)CCNc1cc(N2CCN(C(=O)c3ccco3)CC2)c2noc3c2c1C(=O)c1ccccc1-3	HP1b binding inh inconclusive, BAZ2B block 12.6µM, JMJD2A Tudor 17.8µM, G9a block 10µM
COc1ccc(C2CC(c3ccccc3)Oc3cc4c(cc32)OCO4)cc1 (stereo unspecified)	HP1b binding inh inconclusive, JMJD2A Tudor 35µM, Sfp inh 45µM! (no result: BAZ2B block, G9a block)
CCOc1ccc(N=Nc2ccc(O)c3ncccc23)cc1	BAZ2B block inconclusive, JMJD2A Tudor inconclusive, G9a block 40µM (no result: TDP1 block)
CC1CCCC(C)N1C(=O)COC(=O)c1cc(=O)[nH]c2ccccc12 (stereo unspecified)	none (no result: BAZ2B block, Sfp inh, G9a block)
Cc1cc(-c2n[nH]c(=S)n2/N=C/c2ccc(Br)s2)n[nH]1	JMJD2A Tudor 13µM, G9a block inconclusive
O=C1NC(=Nc2ccc(O)cc2)S/C1=C\C=C\c1ccco1	BAZ2B block inconclusive, G9a block 50µM
CCc1nnc(NS(=O)(=O)c2ccc(Nc3ccc([N+](=O)[O-])c4nonc34)cc2)s1	HP1b binding inh inconclusive, BAZ2B block 22µM, JMJD2A Tudor inconclusive, G9a block 25µM
